Laboratory results reported in PubChem BioAssay AID1159580 (chemical genetic matrix, 2015).
“And” between values parts separate entries of the source, which are not always exact repeats. Equal values may be shown once. The whole screen tested about 5,500 compounds, of which about 2,000 (36%) were called active. Another 18% or so got no clear call; they are omitted. Cut-off read from the data, not from the text of the source: active = normalized growth mostly below about 0.91 (no sharp cut-off); inconclusive = no clear call, values can overlap the other calls; inactive = mostly above about 0.92. This is one part of the list.

Assay: chemical genetic growth profiling, strain panel (AID 1159580);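 note: tested at 20 µM; growth read once vehicle control cultures reached saturation at 30 °C; 1 = growth at the plate median or of vehicle wells; lower values mean less growth of the strain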
Conditions: growth OD

Measured: normalized growth

NC(N)=NCCCCN=C(N)N
inactive: S. cerevisiae deletion strains, locus YKL009W, strain mrt4, stronger effect = lower value 1 | S. cerevisiae deletion strains, locus YKL068W, stronger effect = lower value 0.988 | S. cerevisiae deletion strains, locus YKL085W, strain MDH1 (second series), stronger effect = lower value 1.03 | S. cerevisiae deletion strains, locus YKL085W, strain MDH1, stronger effect = lower value 1.03 | S. cerevisiae deletion strains, locus YKL160W, strain elf1, stronger effect = lower value 1.02 | S. cerevisiae deletion strains, locus YKL190W, strain CNB1, stronger effect = lower value 0.985 | S. cerevisiae deletion strains, locus YKR001C, strain vps1, stronger effect = lower value 1.01 | S. cerevisiae deletion strains, locus YKR026C, strain gcn3, stronger effect = lower value 0.995 | S. cerevisiae deletion strains, locus YKR091W, strain srl3, stronger effect = lower value 1 | S. cerevisiae deletion strains, locus YLL001W, strain dnm1, stronger effect = lower value 1.01 | S. cerevisiae deletion strains, locus YLL026W, stronger effect = lower value 1.01 | S. cerevisiae deletion strains, locus YLL041C, strain sdh2, stronger effect = lower value 0.986 | S. cerevisiae deletion strains, locus YLR027C, strain aat2, stronger effect = lower value 1 | S. cerevisiae deletion strains, locus YLR039C, strain RIC1, stronger effect = lower value 0.99 | S. cerevisiae deletion strains, locus YLR058C, strain SHM2, stronger effect = lower value 0.972 | S. cerevisiae deletion strains, locus YLR102C, strain apc9, stronger effect = lower value 0.993 | S. cerevisiae deletion strains, locus YLR113W, strain HOG1, stronger effect = lower value 0.97 | S. cerevisiae deletion strains, locus YLR221C, strain rsa3, stronger effect = lower value 1.04 | S. cerevisiae deletion strains, locus YLR258W, strain gsy2, stronger effect = lower value 1.01 | S. cerevisiae deletion strains, locus YLR262C, strain YPT6 (second series), stronger effect = lower value 1.02 | S. cerevisiae deletion strains, locus YLR262C, strain YPT6, stronger effect = lower value 0.963 | S. cerevisiae deletion strains, locus YLR268W, strain sec22, stronger effect = lower value 0.978 | S. cerevisiae deletion strains, locus YLR320W, strain mms22, stronger effect = lower value 1.05 | S. cerevisiae deletion strains, locus YLR330W, strain CHS5, stronger effect = lower value 0.993 | S. cerevisiae deletion strains, locus YLR342W, strain FKS1 (second series), stronger effect = lower value 1.03 | S. cerevisiae deletion strains, locus YLR342W, strain FKS1, stronger effect = lower value 0.993 | S. cerevisiae deletion strains, locus YLR357W, strain rsc2, stronger effect = lower value 0.998 | S. cerevisiae deletion strains, locus YLR370C, strain arc18, stronger effect = lower value 0.991 | S. cerevisiae deletion strains, locus YLR371W, strain rom2, stronger effect = lower value 0.95 | S. cerevisiae deletion strains, locus YLR384C, strain iki3, stronger effect = lower value 0.997 | S. cerevisiae deletion strains, locus YLR418C, strain cdc73, stronger effect = lower value 0.971 | S. cerevisiae deletion strains, locus YML016C, strain PPZ1, stronger effect = lower value 0.992 | S. cerevisiae deletion strains, locus YML032C, strain rad52, stronger effect = lower value 1.01 | S. cerevisiae deletion strains, locus YML120C, strain ndi1, stronger effect = lower value 0.998 | S. cerevisiae deletion strains, locus YML124C, strain tub3, stronger effect = lower value 0.997 | S. cerevisiae deletion strains, locus YMR058W, strain fet3, stronger effect = lower value 0.998 | S. cerevisiae deletion strains, locus YMR078C, strain ctf18, stronger effect = lower value 0.992 | S. cerevisiae deletion strains, locus YMR125W, strain sto1, stronger effect = lower value 0.963 | S. cerevisiae deletion strains, locus YMR129W, stronger effect = lower value 1 | S. cerevisiae deletion strains, locus YMR205C, strain PFK2, stronger effect = lower value 1.03 | S. cerevisiae deletion strains, locus YMR223W, strain ubp8, stronger effect = lower value 1.01 | S. cerevisiae deletion strains, locus YMR231W, strain pep5, stronger effect = lower value 0.993 | S. cerevisiae deletion strains, locus YMR263W, strain SAP30, stronger effect = lower value 0.953 and 0.994 | S. cerevisiae deletion strains, locus YMR307W, strain GAS1, stronger effect = lower value 1.06 and 0.991 | S. cerevisiae deletion strains, locus YNL067W, strain RPL9B, stronger effect = lower value 0.972 | S. cerevisiae deletion strains, locus YNL071W, strain lat1, stronger effect = lower value 0.991 | S. cerevisiae deletion strains, locus YNL128W, strain TEP1, stronger effect = lower value 0.92 and 0.999 | S. cerevisiae deletion strains, locus YNL153C, strain GIM3, stronger effect = lower value 0.978 | S. cerevisiae deletion strains, locus YNL175C, strain NOP13, stronger effect = lower value 1.01 | S. cerevisiae deletion strains, locus YNL183C, strain NPR1, stronger effect = lower value 0.92 | S. cerevisiae deletion strains, locus YNL197C, strain WHI3, stronger effect = lower value 1.02 | S. cerevisiae deletion strains, locus YNL209W, strain ssb2, stronger effect = lower value 1.01 | S. cerevisiae deletion strains, locus YNL224C, strain SQS1, stronger effect = lower value 1.01 | S. cerevisiae deletion strains, locus YNL233W, strain BNI4, stronger effect = lower value 0.979 | S. cerevisiae deletion strains, locus YNL248C, strain rpa49, stronger effect = lower value 0.967 | S. cerevisiae deletion strains, locus YNL250W, strain rad50, stronger effect = lower value 0.98 | S. cerevisiae deletion strains, locus YNL271C, strain bni1, stronger effect = lower value 0.994 | S. cerevisiae deletion strains, locus YNL298W, strain CLA4, stronger effect = lower value 0.994 | S. cerevisiae deletion strains, locus YNL307C, strain MCK1, stronger effect = lower value 1.01 | S. cerevisiae deletion strains, locus YNL322C, strain KRE1 (second series), stronger effect = lower value 1 | S. cerevisiae deletion strains, locus YNL322C, strain KRE1, stronger effect = lower value 0.977 | S. cerevisiae deletion strains, locus YNR049C, strain mso1, stronger effect = lower value 0.997 | S. cerevisiae deletion strains, locus YNR052C, strain pop2, stronger effect = lower value 0.997 | S. cerevisiae deletion strains, locus YOL006C, strain TOP1, stronger effect = lower value 0.957 | S. cerevisiae deletion strains, locus YOL012C, strain htz1 0.788 | S. cerevisiae deletion strains, locus YOL147C, strain pex11, stronger effect = lower value 0.993 | S. cerevisiae deletion strains, locus YOR001W, strain rrp6, stronger effect = lower value 0.97 | S. cerevisiae deletion strains, locus YOR061W, strain CKA2, stronger effect = lower value 0.955 | S. cerevisiae deletion strains, locus YOR069W, strain VPS5, stronger effect = lower value 0.999 | S. cerevisiae deletion strains, locus YOR070C, strain gyp1, stronger effect = lower value 1.02 | S. cerevisiae deletion strains, locus YOR080W, strain dia2, stronger effect = lower value 1.01 | S. cerevisiae deletion strains, locus YOR083W, strain WHI5 (second series), stronger effect = lower value 0.988 | S. cerevisiae deletion strains, locus YOR083W, strain WHI5, stronger effect = lower value 1.04 | S. cerevisiae deletion strains, locus YOR106W, strain vam3, stronger effect = lower value 1.03 | S. cerevisiae deletion strains, locus YOR136W, strain idh2, stronger effect = lower value 0.997 | S. cerevisiae deletion strains, locus YOR144C, strain elg1, stronger effect = lower value 0.999 | S. cerevisiae deletion strains, locus YOR184W, strain ser1, stronger effect = lower value 1.03 | S. cerevisiae deletion strains, locus YOR231W, strain MKK1, stronger effect = lower value 0.968 | S. cerevisiae deletion strains, locus YOR265W, strain rbl2, stronger effect = lower value 1.01 | S. cerevisiae deletion strains, locus YOR270C, strain vph1, stronger effect = lower value 0.991 | S. cerevisiae deletion strains, locus YOR290C, strain snf2, stronger effect = lower value 0.968 | S. cerevisiae deletion strains, locus YOR316C, strain cot1, stronger effect = lower value 0.988 | S. cerevisiae deletion strains, locus YPL051W, strain arl3, stronger effect = lower value 1.04 | S. cerevisiae deletion strains, locus YPL055C, strain LGE1, stronger effect = lower value 0.95 and 0.989 | S. cerevisiae deletion strains, locus YPL078C, strain atp4, stronger effect = lower value 1.01 | S. cerevisiae deletion strains, locus YPL106C, strain sse1, stronger effect = lower value 1.01 | S. cerevisiae deletion strains, locus YPL240C, strain hsp82, stronger effect = lower value 1.01 | S. cerevisiae deletion strains, locus YPL241C, strain CIN2, stronger effect = lower value 0.988 and 0.994 | S. cerevisiae deletion strains, locus YPL256C, strain CLN2, stronger effect = lower value 0.979 | S. cerevisiae deletion strains, locus YPR119W, strain clb2, stronger effect = lower value 1 | S. cerevisiae deletion strains, locus YPR141C, strain kar3, stronger effect = lower value 0.975 | S. cerevisiae deletion strains, locus YPR163C, strain tif3, stronger effect = lower value 1 | S. cerevisiae deletion strains, locus YPR167C, strain met16, stronger effect = lower value 0.988 | S. cerevisiae deletion strains, strain wtn01, stronger effect = lower value 0.983 | S. cerevisiae strains, strain wild type, stronger effect = lower value 0.998
